Here are results for seven compounds from PubChem BioAssay.

Calls of active or inactive are those of the source. How the calls were made is not given here.

The target of the assay is Pantothenate synthetase (Mycobacterium tuberculosis (strain ATCC 25618 / H37Rv)) (UniProt P9WIL5). Description: Recombinant Mtb pantothenate synthetase (PanC) inhibitors, coupled enzyme, confirmatory (AID 375).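 Further: 0% = full reaction with vehicle and 100% = no enzyme background.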 As to conditions: coupled enzyme assay; at 10 µM, active compounds read high.
Pantothenate synthetase (Mycobacterium tuberculosis (strain ATCC 25618 / H37Rv)), sequence (P9WIL5 whole entry, looked up): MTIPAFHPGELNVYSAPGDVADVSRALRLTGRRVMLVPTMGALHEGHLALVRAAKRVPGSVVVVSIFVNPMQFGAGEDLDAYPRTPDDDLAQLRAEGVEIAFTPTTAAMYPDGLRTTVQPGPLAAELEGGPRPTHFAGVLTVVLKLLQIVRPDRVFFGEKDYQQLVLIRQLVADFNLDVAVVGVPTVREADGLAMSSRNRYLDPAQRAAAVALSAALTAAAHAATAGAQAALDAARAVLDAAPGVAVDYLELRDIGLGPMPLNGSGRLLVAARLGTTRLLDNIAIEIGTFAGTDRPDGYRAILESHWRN
As to `FC(F)(F)c1cccc(N2CCN(c3nnnn3-c3ccccc3)CC2)c1`, the inhibition was 0% (inactive).

Turning to `O=S(=O)(NC1=NCCC1)c1cccs1`, the inhibition was 0% (inactive).

Take `O=C(COC(=O)CCC1CCCC1)Nc1ccc(Cl)cn1`: the inhibition is 2% (inactive).

Regarding `CCOC(=O)c1sc2nc(NC(=O)C(C)(C)C)sc2c1C`, the inhibition was 8% (inactive).

As for `O=c1[nH]cnc2c1nc(SCc1ccccc1)n2C1OC(CO)C(O)C1O` (configuration not stated), the inhibition is 0% (inactive).

On to `CC(=O)n1cc(-c2ccncc2)c2ccccc21`, for which the inhibition was 0% (inactive).

In the case of `COc1cc(-c2c(C#N)c(N)nc3c2CCCC3)cc(OC)c1OC`, the inhibition is 5% (inactive).

One may read the inhibition as the share of the control response that was lost under treatment.
